From PubChem BioAssay (NCATS)
Records with an inconclusive call do not appear. Where a call stands in place of a potency, no number is given. Calls of active or inactive are those of the source. The call rests on the fitted dose curve; in most records, active means well fitted curve in the direction sought with a large enough effect; inconclusive means small, poorly fitted or top-dose-only effect, or another doubt; inactive means no such curve, though single readings can be large; an effect the other way counts as inactive or inconclusive.

System: not listed separately
Experiment: qHTS of pediatric cancer cell lines to identify multiple opportunities for drug repurposing: Confirmatory screen for Rh41 cells (AID 1347123);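 further: 48 h compound exposure; nearly all actives have a fitted effect of over 60% in size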; further: potency means the concentration at half of the fitted maximal effect
Details: Rh41 rhabdomyosarcoma cells, viability/cytotoxicity qHTS; series mostly up to 45.9 µM
In short: (§1)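 Viability after 48 h compound treatment at 37C, 500-1,000 cells/well, read as ATP luminescence with CellTiter-Glo. Primary screens used 11-point (MIPE, 0.78 nM-46 µM) or 8-point (NPC, 0.59 nM-46 µM) final concentrations; follow-up screens used 11-point dilutions.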
With `O=C(Cn1ccnc1[N+](=O)[O-])NCc1ccccc1` the Potency was “inactive”.
In the case of `CC(=O)OCC(=O)[C@@]1(O)CC[C@H]2[C@@H]3CCC4=CC(=O)C=C[C@]4(C)[C@@]3(F)[C@@H](O)C[C@@]21C`, the Potency is reported as 11.7 µM (active).
In the case of `COc1cc(C(=O)NCCCCCC(=O)O)cc(OC)c1OC`, the Potency is reported as “inactive”.

System: not listed separately
Experiment: qHTS of pediatric cancer cell lines to identify multiple opportunities for drug repurposing: Confirmatory screen for RD cells (AID 1347124);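 further: cells exposed to compound for 48 h before viability readout; nearly all actives have a fitted effect of over 65% in size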; further: potency means the concentration at half of the fitted maximal effect
Details: RD rhabdomyosarcoma cell viability; series mostly up to 45.9 µM
Text: Drug repurposing or repositioning has been offered as a strategy for drug development in oncology programs. This approach has special potential for childhood cancers and other rare or orphan diseases, where the expected return on new drug development has been a disincentive to pharmaceuticals.
In this project we exploit the poly-pharmacology of drugs to discover new indications via phenotypic screening of a panel of 19 well-characterized cell lines derived from solid tumors seen in children and adolescents. The goal is to identify approved drugs with previously unrecognized anticancer properties that has the potential to reveal new mechanisms and biological processes involved in carcinogenesis or drug resistance. We employed a titration-based paradigm (quantitative high-throughput screening or qHTS), where all compounds were tested at multiple concentrations for their effect on cell viability. Concentration-response curves (CRCs) were derived directly from the primary screen, and both potency and efficacy values were used to identify compounds with robust bioactivity profiles. We screened the NIH Chemical Genomics Center (NCGC) Pharmaceutical Collection (NPC) and Mechanism Interrogation Plate (MIPE) small molecule collections of approved and investigational compounds against these cell lines; and measured metabolically active cells after 48 hours of compound treatment as a proxy for cell viability.
Assay Submitter: Nathalia J. Martinez, National Center for Advancing Translational Sciences, National Institutes of Health, Rockville, MD, USA; email: natalia.martinez@nih.gov
[1] Shen, M et al. Quantitative high-throughput phenotypic screening of pediatric cancer cell lines identifies multiple opportunities for drug repurposing. Oncotarget 2017 Dec 19;9(4):4758-4772. PMID 29435139.
The cells were obtained from University of North Carolina (UNC), Pediatric Preclinical Testing Program (PPT), and Coriell Institute (CI).
qHTS cell viability assay:
Cells were assayed in growth media at a density of 500-1,000 cells/well. Five microliters of cells were dispensed into 1,536-well, white, solid-bottom, TC-treated plates (Greiner Bio One) using a multidrop dispenser and incubated at 37 degrees C, 5% CO2, under a humidified atmosphere for 5 hours. Twenty-three nanoliters of compounds and controls (neutral control DMSO or positive control bortezomib at final concentration of 2.3 µM) were subsequently transferred by Kalypsys pintool. […] After a 15 min incubation at room temperature, samples were analyzed for luminescence intensity using a ViewLux High-throughput CCD imager equipped with clear filters.
With `O=C(Cn1ccnc1[N+](=O)[O-])NCc1ccccc1` the Potency was “inactive”.
In the case of `CC(=O)[C@@]1(O)CC[C@H]2[C@@H]3C[C@H](C)C4=CC(=O)C=C[C@]4(C)[C@@]3(F)[C@@H](O)C[C@@]21C`, the Potency is reported as “inactive”.
For `CC(=O)OCC(=O)[C@@]1(O)CC[C@H]2[C@@H]3CCC4=CC(=O)C=C[C@]4(C)[C@@]3(F)[C@@H](O)C[C@@]21C`, the Potency was 20.8 µM (active).
In the case of `COc1cc(C(=O)NCCCCCC(=O)O)cc(OC)c1OC`, the Potency is reported as “inactive”.

System: not listed separately
Experiment: qHTS of pediatric cancer cell lines to identify multiple opportunities for drug repurposing: Confirmatory screen for Rh18 cells (AID 1347125); further: nearly all actives have a fitted effect of over 55% in size; further: potency means the concentration at half of the fitted maximal effect
Details: Rh18 rhabdomyosarcoma cells, viability; series mostly up to 45.9 µM
In short: as §1
With `O=C(Cn1ccnc1[N+](=O)[O-])NCc1ccccc1` the Potency was “inactive”.
With `CC(=O)[C@@]1(O)CC[C@H]2[C@@H]3C[C@H](C)C4=CC(=O)C=C[C@]4(C)[C@@]3(F)[C@@H](O)C[C@@]21C` the Potency was “inactive”.
In the case of `CC(=O)OCC(=O)[C@@]1(O)CC[C@H]2[C@@H]3CCC4=CC(=O)C=C[C@]4(C)[C@@]3(F)[C@@H](O)C[C@@]21C`, the Potency is reported as 18.5 µM (active).
With `COc1cc(C(=O)NCCCCCC(=O)O)cc(OC)c1OC` the Potency was “inactive”.

System: not listed separately
Experiment: qHTS of pediatric cancer cell lines to identify multiple opportunities for drug repurposing: Confirmatory screen for Rh30 cells (AID 1347126); further: nearly all actives have a fitted effect of over 55% in size; further: potency means the concentration at half of the fitted maximal effect
Details: Rh30 rhabdomyosarcoma cell viability; series mostly up to 45.9 µM
In short: as §1
For `CC(=O)[C@@]1(O)CC[C@H]2[C@@H]3C[C@H](C)C4=CC(=O)C=C[C@]4(C)[C@@]3(F)[C@@H](O)C[C@@]21C`, the Potency was “inactive”.
In the case of `CC(=O)OCC(=O)[C@@]1(O)CC[C@H]2[C@@H]3CCC4=CC(=O)C=C[C@]4(C)[C@@]3(F)[C@@H](O)C[C@@]21C`, the Potency is reported as 13.1 µM (active).
With `COc1cc(C(=O)NCCCCCC(=O)O)cc(OC)c1OC` the Potency was “inactive”.

System: not listed separately
Experiment: qHTS of pediatric cancer cell lines to identify multiple opportunities for drug repurposing: Confirmatory screen for OHS-50 cells (AID 1347128);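 further: compound exposure lasted 48 h at 37 degrees C; nearly all actives have a fitted effect of over 55% in size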; further: potency means the concentration at half of the fitted maximal effect
Details: OHS-50 osteosarcoma cells viability; series mostly up to 45.9 µM
In short: as §1
With `CC(=O)[C@@]1(O)CC[C@H]2[C@@H]3C[C@H](C)C4=CC(=O)C=C[C@]4(C)[C@@]3(F)[C@@H](O)C[C@@]21C` the Potency was “inactive”.
For `CC(=O)OCC(=O)[C@@]1(O)CC[C@H]2[C@@H]3CCC4=CC(=O)C=C[C@]4(C)[C@@]3(F)[C@@H](O)C[C@@]21C`, the Potency was 16.5 µM (active).
For `COc1cc(C(=O)NCCCCCC(=O)O)cc(OC)c1OC`, the Potency was “inactive”.

System: not listed separately
Experiment: qHTS of pediatric cancer cell lines to identify multiple opportunities for drug repurposing: Confirmatory screen for SK-N-SH cells (AID 1347129);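 further: cells exposed to compound for 48 h before viability read; nearly all actives have a fitted effect of over 60% in size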
Details: SK-N-SH neuroblastoma cell viability; series mostly up to 46.1 µM
In short: as §1
In the case of `O=C(Cn1ccnc1[N+](=O)[O-])NCc1ccccc1`, the outcome is reported as “inactive”.
For `CC(=O)OCC(=O)[C@@]1(O)CC[C@H]2[C@@H]3CCC4=CC(=O)C=C[C@]4(C)[C@@]3(F)[C@@H](O)C[C@@]21C`, the outcome was “inactive”.
In the case of `COc1cc(C(=O)NCCCCCC(=O)O)cc(OC)c1OC`, the outcome is reported as “inactive”.

Molecular target: Furin (Homo sapiens) (UniProt P09958)
Sequence (P09958 whole entry, looked up): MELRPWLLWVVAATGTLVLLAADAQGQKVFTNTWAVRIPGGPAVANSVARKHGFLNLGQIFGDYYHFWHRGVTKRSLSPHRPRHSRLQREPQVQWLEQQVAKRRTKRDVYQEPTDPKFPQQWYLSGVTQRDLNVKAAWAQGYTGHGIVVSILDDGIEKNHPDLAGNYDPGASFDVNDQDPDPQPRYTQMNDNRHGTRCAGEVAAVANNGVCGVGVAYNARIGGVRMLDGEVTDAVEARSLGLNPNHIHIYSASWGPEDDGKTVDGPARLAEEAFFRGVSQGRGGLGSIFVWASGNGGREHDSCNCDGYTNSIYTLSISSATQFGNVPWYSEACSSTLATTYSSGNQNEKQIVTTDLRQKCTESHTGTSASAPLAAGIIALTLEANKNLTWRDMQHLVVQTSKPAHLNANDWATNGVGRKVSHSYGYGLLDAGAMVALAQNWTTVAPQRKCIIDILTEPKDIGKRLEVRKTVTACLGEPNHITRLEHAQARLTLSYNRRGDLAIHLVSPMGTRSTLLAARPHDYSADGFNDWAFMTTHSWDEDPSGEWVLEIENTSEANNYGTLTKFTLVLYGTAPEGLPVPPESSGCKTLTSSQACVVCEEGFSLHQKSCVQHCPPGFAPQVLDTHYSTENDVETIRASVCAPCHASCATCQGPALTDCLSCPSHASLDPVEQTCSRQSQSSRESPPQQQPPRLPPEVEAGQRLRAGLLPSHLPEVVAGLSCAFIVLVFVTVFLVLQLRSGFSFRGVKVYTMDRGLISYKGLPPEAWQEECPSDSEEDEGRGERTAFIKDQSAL
Experiment: Furin counterscreen qHTS for Zika virus inhibitors (AID 1347149); further: nearly all actives have a fitted effect of over 70% in size; further: potency means the concentration at half of the fitted maximal effect;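 on activity change, negative = inhibition: purified recombinant full-length human furin enzyme at 5 nM; fluorescence gain from furin cutting a BOC-RVRR-AMC peptide substrate over 15 min; top concentration of the series differs between compounds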
Details: furin enzymatic counterscreen, fluorogenic substrate; series mostly up to 114 µM
In short: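 Counterscreen measures cleavage of 2 microM BOC-RVRR-AMC, below its ~15 microM Km, by 5 nM full-length human furin at pH 7.0 after a 15-min compound preincubation. Inhibition derives from the 15-min fluorescence increase at 37C.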
For `COc1ccccc1Oc1c(NS(=O)(=O)c2ccc(C(C)(C)C)cc2)nc(-c2ncccn2)nc1OCCO`, the Potency was “inactive”.
For `CN1C[C@@H]2C[C@H]1CN2c1cc2c(cc1F)c(=O)c(C(=O)O)cn2C1CC1`, the Potency was 9.41 µM (active).
In the case of `O=C(O)[C@@H]1[C@H]2C[C@H]3c4[nH]c5ccccc5c4CCN3C[C@@H]2CC[C@@H]1O`, the Potency is reported as 21.5 µM (active).

System: Zika virus NS2B-NS3 protease (unlinked complex)
Experiment: Confirmatory screen GU AMC qHTS for Zika virus inhibitors (AID 1347153); further: nearly all actives have a fitted effect of over 70% in size
Details: Recombinant NS2B-NS3 protease, AMC substrate fluorescence; series mostly up to 57.1 µM
In short: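 Unlinked NS2B-NS3 complex (25 nM) in 10 mM Tris-HCl pH 8.0, 0.01% Tween 20 preincubated 15 min with compound, then 10 microM Bz-Nle-KRR-AMC (Km 18.3 µM). Fluorescence change over 15 min, normalized, Hill-fitted.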
For `O=C(O)Cn1c(C(=O)Nc2nc(-c3ccccc3Cl)cs2)cc2ccccc21`, the Potency was 24.1 µM (active).
For `CN1C[C@@H]2C[C@H]1CN2c1cc2c(cc1F)c(=O)c(C(=O)O)cn2C1CC1`, the Potency was 16.7 µM (active).
With `O=C(O)[C@@H]1[C@H]2C[C@H]3c4[nH]c5ccccc5c4CCN3C[C@@H]2CC[C@@H]1O` the Potency was “inactive”.

System: Zika virus NS2B-NS3 protease
Experiment: Primary screen GU AMC qHTS for Zika virus inhibitors (AID 1347154); further: nearly all actives have a fitted effect of over 70% in size; further: potency means the concentration at half of the fitted maximal effect
Details: Zika NS2B-NS3 unlinked protease, AMC fluorogenic substrate; series mostly up to 54.1 µM
In short: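 Unlinked Zika NS2B hydrophilic domain–NS3 protease complex at 25 nM in 10 mM Tris-HCl pH 8.0, 0.01% Tween 20, with an AMC peptide substrate. Fluorescence change (340/450 nm) over 15 min at room temperature, normalized to controls, fitted to 4-parameter Hill.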
With `NS(=O)(=O)c1ccc(NC(=O)CCC(=O)O)cc1` the Potency was “inactive”.
For `O=C(Cn1ccnc1[N+](=O)[O-])NCc1ccccc1`, the Potency was “inactive”.
In the case of `Cc1c(NC(C)C)c(=O)n(-c2ccccc2)n1C`, the Potency is reported as “inactive”.
With `CN(C(=O)c1c(O)c2ccccc2n(C)c1=O)c1ccccc1` the Potency was “inactive”.
In the case of `O=C1c2ccccc2C(=O)C1c1ccc(Br)cc1`, the Potency is reported as “inactive”.
In the case of `CO[C@@]1(NC(=O)C(C(=O)O)c2ccc(O)cc2)C(=O)N2C(C(=O)O)=C(CSc3nnnn3C)CO[C@@H]21` (stereo partly drawn), the Potency is reported as “inactive”.
In the case of `CC(=O)[C@@]1(O)CC[C@H]2[C@@H]3C[C@H](C)C4=CC(=O)C=C[C@]4(C)[C@@]3(F)[C@@H](O)C[C@@]21C`, the Potency is reported as “inactive”.
For `CCOC(=O)c1cccnc1`, the Potency was “inactive”.
For `OC[C@@H](O)[C@@H](O)[C@H](O)[C@H](O)CO`, the Potency was “inactive”.
In the case of `O=C(O)CCC(=O)O`, the Potency is reported as “inactive”.
With `O[C@@H]1CO[C@H]2[C@@H]1OC[C@@H]2O` the Potency was “inactive”.
With `NC(=O)c1ccc([N+](=O)[O-])cc1Cl` the Potency was “inactive”.
With `CC1CCc2cc(F)cc3c(=O)c(C(=O)O)cn1c23` (stereo not drawn) the Potency was “inactive”.
With `CN1C[C@@H]2C[C@H]1CN2c1cc2c(cc1F)c(=O)c(C(=O)O)cn2C1CC1` the Potency was 8.82 µM (active).
For `O=C(O)C(S)C(S)C(=O)O` (stereo not drawn), the Potency was “inactive”.
With `COCC(=O)Nc1c(I)c(C(=O)NCC(O)CO)c(I)c(C(=O)N(C)CC(O)CO)c1I` (stereo not drawn) the Potency was “inactive”.
With `CCOc1ccc(C(=O)OCCN(CC)CC)cc1` the Potency was “inactive”.
With `CC(O)CCCCn1c(=O)c2c(ncn2C)n(C)c1=O` (stereo not drawn) the Potency was “inactive”.
In the case of `CCN(CC)CC1CCCCN1CC(=O)N1c2ccccc2C(=O)Nc2cccnc21` (stereo not drawn), the Potency is reported as “inactive”.
With `CC1(C)S[C@@H]2[C@H](N=CN3CCCCCC3)C(=O)N2[C@H]1C(=O)O` the Potency was “inactive”.
In the case of `O=C(NCC(O)CO)c1c(I)c(C(=O)NCC(O)CO)c(I)c(N(CCO)C(=O)CO)c1I` (stereo not drawn), the Potency is reported as “inactive”.
In the case of `CC1CCN(CCCC(=O)c2ccc(F)cc2)CC1`, the Potency is reported as “inactive”.
For `O=C(O)COC(=O)Cc1ccccc1Nc1c(Cl)cccc1Cl`, the Potency was “inactive”.
In the case of `COc1ccc(NS(=O)(=O)c2ccc(N)cc2)nn1`, the Potency is reported as “inactive”.
With `O=C1CC[C@@H](C(=O)O)N1` the Potency was “inactive”.
For `CCN(CC)S(=O)(=O)c1ccc(C(=O)O)cc1`, the Potency was “inactive”.
With `Cn1c([N+](=O)[O-])cnc1COC(N)=O` the Potency was “inactive”.
For `CCCCCCCCCCOc1cc2c(=O)c(C(=O)OCC)c[nH]c2cc1OCC`, the activity change, negative = inhibition was -1.56% [at 4.99 µM] (inactive).
With `C[n+]1ccccc1/C=N/O` the Potency was “inactive”.
In the case of `Cc1c(C)c2c(c(C)c1OC(=O)c1cccnc1)CC[C@@](C)(CCC[C@H](C)CCC[C@H](C)CCCC(C)C)O2`, the Potency is reported as “inactive”.
For `CC(=O)Nc1ccccc1`, the Potency was “inactive”.
With `Nc1ccncc1N` the Potency was “inactive”.
